Most compounds without a hit are left out; they make up all but 8% or so of the library.
KB-3-1 tox = qHTS assay for MDR1-selective chemotherapeutics: Primary screen using the parental adenocarcinoma cell KB-3-1; hit rate 1.4% among 400,000; KB-3-1 viability, CellTiter-Glo ATP luminescence, 72 h; AID 1347075, 2019; Potency, µM (doses to about 46.1 µM), most hits filed as cytotoxic; note: % is set by controls: 0 for no effect and ±100 for the full control effect; nearly all actives have a fitted effect of over 60% in size
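Viability of parental KB-3-1 cells, measured by CellTiter-Glo luminescence, followed a 72 h incubation at 37 °C with pinned compounds in phenol-red-free DMEM containing 10% FBS.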
KB-V1 cytotox = qHTS assay for MDR1-selective chemotherapeutics: Primary screen using the drug-selected MDR subline cells KB-V1; Potency, µM (doses to about 46.1 µM), actives largely listed as cytotoxic; KB-V1 MDR cells viability, CellTiter-Glo, 72 h; hit rate 3.4% among 400,000; note: % is set by controls: 0 for no effect and ±100 for the full control effect; nearly all actives have a fitted effect of over 60% in size
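Luminescent ATP read-out (CellTiter-Glo, 10 min) measures survival of drug-selected KB-V1 MDR cells after 72 h, 37 degrees C compound exposure. Medium: phenol-red-free DMEM, 10% FBS. Values from fitted concentration-response curves.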
SW480 rerep = A quantitative high throughput screen for small molecules that induce DNA re-replication in SW480 colon adenocarcinoma cells. SW480 DNA re-replication, Hoechst DNA content imaging, 48 h. hit rate 1.8% among 340,000. Potency, µM (top dose mostly 46.1 µM), for the others: top-dose re-replication activation, usual class: activators; note: % of control where 0% means no effect; nearly all actives have a fitted effect of over 55% in size
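250 cells/well; 23 nL cpd via pin tool; 48 hr, 37 C, 5% CO2; Hoechst 40 min; imager read of total nuclear intensity, ex 405/em 500-530 nm.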
HT1080 IDH1KD tx = qHTS for induction of synthetic lethality in tumor cells producing 2HG: qHTS for the HT-1080-IDH1KD cell line | hit rate 2% among 360,000 | Potency, µM (titrated, usually from 46.1 µM), inactives show top-dose activity, negative = toxicity, usual class: cytotoxic | HT-1080 IDH1 knockdown viability, ATP luminescence, 48 h;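 note: 0% = DMSO wells and -100% = cell-free medium wells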
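HT-1080-IDH1KD cells (IDH1 knocked down), 750/well in RPMI with 5% FBS, treated with compound 48 h at 37 degrees C. Viability by CellTiter-Glo luminescence, normalised to DMSO and no-cell wells; concentration-response curves classed.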
HT1080NT lethal = qHTS for induction of synthetic lethality in tumor cells producing 2HG: qHTS for the HT-1080-NT fibrosarcoma cell line. Potency, µM (titrated, usually from 46.1 µM), for the others: top-dose activity, negative = less viability, hits mostly cytotoxic. hit rate 1.6% among 360,000. HT-1080-NT fibrosarcoma viability, CellTiter-Glo ATP luminescence, 48 h;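 note: NT is the 2HG producing partner of a matched IDH1 knockdown line; 0% = DMSO-treated cells and -100% = media-only wells without cells; nearly all actives have a fitted effect of over 55% in size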
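A 48-hour cytotoxicity screen used HT-1080-NT cells plated 2 hours before compound delivery. ATP-based CellTiter-Glo luminescence measured viability, normalized to DMSO and no-cell controls.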
MCF10A rereplic = A quantitative high throughput screen for small molecules that induce DNA re-replication in MCF 10a normal breast cells | hit rate 2.9% among 350,000 | Potency, µM (top dose mostly 46.1 µM), for inactives: at the top dose activity, positive = re-replication, most hits filed as activators | MCF 10A DNA re-replication, Hoechst nuclear intensity, 48 h | AID 624296, 2012; note: % of control where 0% means no effect; nearly all actives have a fitted effect of over 50% in size
Starred values were filed as active, the others as inactive; i = inactive; ? = inconclusive; . = no result shown; [ ] = another dose, or the depositor's remark. Calls come from the whole dose curve; as a rule, active = well fitted curve in the direction sought with a large enough effect; inconclusive = small, poorly fitted or top-dose-only effect, or another doubt; inactive = no such curve, though single readings can be large; an effect the other way counts as inactive or inconclusive. Potency is the fitted concentration of half-maximal effect.

SMILES	KB-3-1 tox	KB-V1 cytotox	SW480 rerep	HT1080 IDH1KD tx	HT1080NT lethal	MCF10A rereplic
Cc1ccccc1NNC(=O)C(=O)NNc1ccccc1C	?	i	0%	18µM*	-7%	?
Cn1c(SCCOc2ccccc2Cl)nnc1-c1cccs1	i	18µM*	-2%	-13%	-26%	4%
O=C(CBr)c1ccc(Oc2ccc(C(=O)C[n+]3ccccc3Cl)cc2)cc1	i	i	.	.	.	.
CC1=C(c2ccccc2)C(O)(c2ccccc2)C(C)C1=O (stereo not given)	?	?	?	?	?	21µM*
COc1ccc(OC)c(S(=O)(=O)n2cnc3ccccc32)c1	?	23µM*	?	-3%	-6%	?
O=C(C[C@@H]1C[C@H]2c3cc(NC(=O)c4cccnc4)ccc3O[C@H]2[C@H](CO)O1)NCc1ccc(Oc2ccccc2)cc1	18µM*	i	.	?	?	.
COc1ccc(C2CC(c3ccncc3)=NN2c2ccc(S(N)(=O)=O)cc2)cc1 (stereo not given)	i	i	18µM*	?	?	2.9µM*
O=C(CCl)N(Cc1ccccc1)c1ccccc1	?	i	5.8µM*	16µM*	10µM*	16µM*
CCOc1ccc(S(=O)(=O)N2CCN(c3ccc(C)cc3C)CC2)cc1	i	i	-7%	-8%	-17%	-1%
O=C(CCc1ccccc1)Nc1ccncc1	?	?	4%	4%	3%	1%
CCCCOc1ccc(S(=O)(=O)Nc2cccnc2)cc1	26µM*	5.8µM*	-2%	-16%	?	-5%
CCN(CC)c1ccc(/C=N/NC(=O)C(O)(c2ccccc2)c2ccccc2)o1	.	.	?	.	.	7.3µM*
Cc1c(NS(=O)(=O)c2ccc(N(C)C3CCCCC3)c([N+](=O)[O-])c2)c(=O)n(-c2ccccc2)n1C	?	15µM*	?	-1%	-4%	-12%
O=C(COc1ccc2oc3c(c2c1)CCCC3)Nc1ccc(Cl)cc1	i	i	.	.	.	.
CCCC(O)c1nc2ccccc2n1CCCCOc1ccc(OC)cc1 (stereo not given)	i	i	.	.	.	.
CCc1ccc(N(CC)C(=O)c2cc3c(=O)oc4ccc(C)cc4c3s2)cc1	i	?	.	.	.	.
COc1cc(C(c2c(C)[nH][nH]c2=O)c2c(C)[nH][nH]c2=O)ccc1OCc1ccc([N+](=O)[O-])cc1	i	i	?	13%	0%	21µM*
COCc1nnc(NC(=O)CCS(=O)(=O)c2ccccc2)s1	i	i	15µM*	?	?	?
COc1cc(C(=O)Nc2c(C)cc(C)cc2C)c([N+](=O)[O-])cc1OC	i	21µM*	1%	11%	10%	4%
O=C(Nc1cccc(-c2nc3ccccc3o2)c1)c1cccc2c(Cl)cccc12	i	i	.	.	.	.
COc1cc(NC(=O)CSc2nc3c(c(=O)n(C)c(=O)n3C)n2C)cc(OC)c1	i	i	0%	-1%	7%	-4%
FC(F)(F)c1cnc(NNC(=S)Nc2ccccc2Cl)c(Cl)c1	16µM*	?	1%	?	?	2%
COc1ccc(/C=N/NC(=O)c2nc(Cl)c(Cl)c(N)c2Cl)cc1COc1ccc(F)cc1F	i	i	?	-12%[9.24 µM]	?	15µM*
C/C(=N\NC(=O)C1(C)CC1(Br)Br)c1cccc(NC(=O)c2ccc(C)o2)c1 (stereo not given)	i	?	-1%	-2%	-3%	14%
CC(C)(C)N(Cc1ccccc1)C(=O)COC(=O)c1ccc(S(=O)(=O)N2CCOCC2)cc1	.	.	-5%	0%	4%	-2%
SMILES	KB-3-1 tox	KB-V1 cytotox	SW480 rerep	HT1080 IDH1KD tx	HT1080NT lethal	MCF10A rereplic
COC(=O)CN(c1cc(Cl)ccc1OC)S(=O)(=O)c1ccc(OC)c(OC)c1	i	2.3µM*	-4%	-1%	3%	-6%
Cc1nnc2sc(-c3ccncc3)nn12	i	i	-1%	3%	0%	5%
Cc1cc(NC(=O)CSc2nc3c(c(=O)n2-c2ccc(Br)cc2)SCC3)no1	i	?	?	-6%	1%	8.2µM*
CN(C)S(=O)(=O)N1CCN(S(=O)(=O)c2ccc(F)cc2)CC1	i	i	9%	6%	-3%	4%
COC(=O)CSc1[nH]c2ccccc2c1[N+](=O)[O-]	i	i	-3%	-2%	-3%	15µM*
CCCc1cc(=O)oc2cc(C)c3c(-c4cccc(OC)c4)coc3c12	i	i	.	.	.	.
Cc1nc(NS(=O)(=O)c2ccc(Cl)s2)c2c3c(sc2n1)CCCC3	?	12µM*	-11%	?	?	?
CC(=O)c1ccc(N2CCN(C(=O)CS(=O)(=O)c3cccc4nsnc34)CC2)cc1	i	i	.	.	.	.
Cc1c(C(=O)OCCOC(C)C)[nH]c2c1C(=O)CC(C)(C)C2	i	i	3%	15%	9%	-1%
C[C@@H]1C(c2ccccc2)=NN(c2ccc(Br)cc2)[C@H]1C(=O)N1CCOC1=O	?	i	?	?	-12%	15µM*
COC(=O)CSc1nnc(NC(=O)/C=C\c2ccc3c(c2)OCO3)s1	i	i	3%	12%	5%	-3%
CS(=O)(=O)N1N=C(c2ccccc2)CC1c1ccc2c(c1)OCO2 (stereo not given)	i	i	1%	-1%	2%	-5%
O=[N+]([O-])c1ccc(N/N=C/c2ccc(O)c(O)c2O)c(S(=O)(=O)N2CCOCC2)c1	i	i	11%	-13%	-16%	-1%
CCSC(=O)N1c2ccc(OC)cc2C=CC1C#N (stereo not given)	0.65µM*	0.73µM*	?	?	0.46µM*	1.2µM*
Cn1c(C(=O)N2CCCC(C(=O)NCc3cccs3)C2)cc2sccc21 (stereo not given)	i	i	1%	-7%	11%	18%
COc1ccc(OC)c(CNc2nc3ccccc3n2CCN2CCCCC2)c1	?	4.1µM*	24%	?	?	7%
CN(c1ccccc1)S(=O)(=O)c1cccc(C(=O)NC2CCCC2)c1	.	.	1%	0%	-4%	-4%
Cc1cccc(C(=O)OCC(=O)N(C)c2ccccc2)c1C	i	i	25%	0%	-2%	-3%
COc1ccc(CNC(=O)CSc2ncc3c(n2)-c2cc(Cl)ccc2N(C)S3(=O)=O)cc1	i	i	.	.	.	.

High-throughput results (PubChem BioAssay)
